In all, about 220,000 compounds went through this assay and about 16,000 (7.3%) were called active. Not shown: some 25% with an inconclusive outcome. Shown is part of a subset that was picked to be rich in actives. Values without a mark were called inactive. Calls come from the whole dose curve; as a rule, active = well fitted inhibition curve with a large enough effect (not every such curve was filed as active); inconclusive = small, poorly fitted or top-dose-only effect, or another doubt; inactive = no such curve, though single readings can be large or run the other way.
Potency is the fitted concentration of half-maximal effect.

For this test, the target named is Aldehyde dehydrogenase 1A1 (Homo sapiens) (UniProt P00352). Description: qHTS Assay for Inhibitors of Aldehyde Dehydrogenase 1 (ALDH1A1).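 For activity, negative = inhibition: plate controls were no enzyme wells and a reference inhibitor.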 The settings on record: Purified ALDH1A1, NADH fluorescence, propionaldehyde substrate; series mostly up to 75.3 µM; activity, negative = inhibition: at the top concentration.
Aldehyde dehydrogenase 1A1 (Homo sapiens), sequence (P00352 whole entry, looked up): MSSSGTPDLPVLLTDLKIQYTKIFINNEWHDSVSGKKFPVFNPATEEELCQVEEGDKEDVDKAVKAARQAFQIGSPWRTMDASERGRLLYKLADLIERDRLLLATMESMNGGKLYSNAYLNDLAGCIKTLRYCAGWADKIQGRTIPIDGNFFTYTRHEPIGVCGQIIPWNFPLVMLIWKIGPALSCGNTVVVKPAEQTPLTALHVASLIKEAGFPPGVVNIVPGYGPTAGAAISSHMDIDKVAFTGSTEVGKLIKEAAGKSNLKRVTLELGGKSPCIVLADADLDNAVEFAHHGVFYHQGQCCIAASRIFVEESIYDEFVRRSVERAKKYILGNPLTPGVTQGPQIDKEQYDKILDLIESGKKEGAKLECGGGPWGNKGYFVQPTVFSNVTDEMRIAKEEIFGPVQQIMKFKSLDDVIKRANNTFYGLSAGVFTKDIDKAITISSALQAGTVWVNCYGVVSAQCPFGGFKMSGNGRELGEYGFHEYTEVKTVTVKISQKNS
With `COc1cccc2c(N/N=C/c3ccco3)cc(C)nc12`, the “activity, negative = inhibition” value was -13.1%.
As to `CSc1nc(N)c(C#N)c(-c2ccccc2Cl)c1C#N`, the Potency was 14.1 µM (active).
Turning to `Cc1ccc(S(=O)(=O)N2CCCC2C(=O)NCc2ccco2)cc1` (configuration not stated), the Potency was 28.2 µM (active).
For `CC(C)NC(=S)NN=C1CCCCCCCCCCC1`, the “activity, negative = inhibition” value was -4.75%.
On to `Cc1ccc2c(c1)N(C(=O)CCC(=O)N1CCc3ccccc3C1)CCO2`, for which the Potency is 20 µM (active).
Regarding `NC(=O)Cc1ccc2sc(-c3ccccc3)nc2c1`, the “activity, negative = inhibition” value is 9.05%.
Same read-out and setting: then `CCOC(=O)C1(CCOC)CCN(Cc2ccc(C(=O)OC)cc2)CC1`, with -5.45%.
`Nc1ccc(Cl)c(S(=O)(=O)Nc2ccccc2Cl)c1`: the “activity, negative = inhibition” value was 12.1%.
On to `CCOC(=O)N1CCN(CC(=O)Nc2ccc(F)cc2)CC1`, for which the “activity, negative = inhibition” value was -2.18%.
`c1ccc(COc2ccccc2CNCc2cccnc2)cc1`: the Potency is 17.8 µM (active).
Regarding `CCOc1ccc(Br)cc1S(=O)(=O)Nc1ccc(C(=O)OC(C)C(=O)N(C)c2ccccc2)cc1` (configuration not stated), the “activity, negative = inhibition” value is 3.26%.
The same measure, in the same setting: next, `O=C1NC(c2cccc(Cl)c2)Nc2ccccc21` (configuration not stated): 2.54%.
In the case of `Cc1ccccc1CSCC(=O)NC(=O)NC(C)(C)C`, the “activity, negative = inhibition” value was 9.74%.
As to `COc1cc(OC)c(C2=NOC(C(=O)Nc3c(C)n(C)n(-c4ccccc4)c3=O)C2)cc1Cl` (configuration not stated), the “activity, negative = inhibition” value is 5.57%.
In the case of `Cc1ccc(-n2c(C)cc(/C=N/Nc3ccc([N+](=O)[O-])cn3)c2C)c(C)c1`, the Potency was 3.55 µM (active).
As for `C/C(=N\NC(=O)c1cccc(N2CCCC2=O)c1)c1ccc(N)cc1`, the “activity, negative = inhibition” value was -7.57%.
Turning to `COC(=O)c1cn(C(=O)c2ccc(Cl)cc2)c2ccccc12`, the “activity, negative = inhibition” value was -4.44%.
For `CS(=O)(=O)c1ccc2nc(NC(=O)CN3CCCCCC3)sc2c1`, the “activity, negative = inhibition” value is -8.52%.
With `COc1ccc(-c2cc(C(=O)NCCCn3ccnc3)no2)cc1`, the “activity, negative = inhibition” value is -6.09%.
Consider `COc1ccc(OCc2n[nH]c(=S)n2N)cc1`, for which the Potency was 4.47 µM (active).
As for `Cc1ccc(-n2[nH]c(C)c(/C=N/N3C(=O)c4cccc5cccc(c45)C3=O)c2=O)cc1`, the “activity, negative = inhibition” value is 4.67%.
On the same count and under the same terms, next, `O=C(O)CS/C(=C\c1ccc(F)cc1)c1nc2ccccc2s1`: 9.19%; `O=C(c1ccco1)N1CCN(C(=O)C2CC(c3ccc(Cl)c(Cl)c3)=NO2)CC1` (configuration not stated): -9.91%; `CC(C)(C)OC(=O)NCCCCC1=CC2=CC(=O)C(C)(OC(=O)c3cccs3)C(=O)C2=CO1` (configuration not stated): 7.23%.
The same measure, in the same setting: then `COc1ccccc1CC(NC(C)=O)C(=O)NC1CCN(C(=O)Nc2ccccc2Cl)CC1` (configuration not stated), with -12.5%.
Still for that read-out and setting: then `Cc1cn(C2OC[C@@H](O)[C@@H]2CO)c(=O)[nH]c1=O` (some centres not stated), with 9.87%; and `CC1(C)CC(N(Cc2ccccc2)C(=O)Cc2ccccc2)CCO1` (configuration not stated), with 8.75%.
Regarding `Cc1ccc(CSCC(N)C(=O)O)cc1` (configuration not stated), the Potency is 31.6 µM (active).
Same read-out and setting: then `CCCCC(O)(CCCC)C(=O)NN(C(=O)CCl)c1ccccc1`, with 3.98 µM (active).
As for `COc1ccc(Cl)cc1-n1c(C)cc(C(=O)OCC(=O)N2CC(=O)Nc3ccccc32)c1C`, the “activity, negative = inhibition” value is 0.822%.
Same read-out and setting: next, `COCc1cc(C(C)=O)ccc1OC`: 2.62%; `CC(=O)Nc1ccccc1NC(=O)c1cc(C)cc(C)c1`: 9.85%.
As for `CCOc1ccc2c(c1)cc(CN(C(=O)CC)C1CCCCC1)c1nnnn12`, the Potency was 31.6 µM (active).
For the molecule `Cc1ccc(S(=O)(=O)N(CC(=O)N2CCc3ccccc3C2)c2cccc(Cl)c2)cc1`, the Potency is 0.562 µM (active).
Take `CCOC(=O)c1c(C)[nH]c2c1-c1ccccc1C(=O)C2=O`: the “activity, negative = inhibition” value is 4.42%.
On to `CCN1CCC(=NNC(=O)c2ccc(C)c([N+](=O)[O-])c2)CC1`, for which the Potency is 4.47 µM (active).
For `Cc1nnc(SCC(=O)N2CCOCC2)[nH]c1=O`, the “activity, negative = inhibition” value was -0.185%.
`O=C1C=CC(=O)N1c1ccc(N2CCCCC2)cc1`: the Potency was 0.251 µM (active).
As to `CC1(C)C2CCC1(C)C(OC(=O)c1ccc(O)cc1)C2` (configuration not stated), the “activity, negative = inhibition” value is -5.65%.
As to `CCOc1cc(/C=N/NC(=O)c2ccc(CSc3nncn3C)cc2)ccc1OCC(=O)N1CCOCC1`, the “activity, negative = inhibition” value was 1.26%.
As for `Cn1sc(=O)c2cc(S(=O)(=O)NC3CC3)ccc21`, the Potency is 0.501 µM (active).
Turning to `Cc1nn(Cc2ccc(Cl)cc2)c(Cl)c1/C=N/NC(=O)CNc1ccccc1F`, the “activity, negative = inhibition” value is 21.3%.
As to `Cc1ccc(NC(=S)N(Cc2ccco2)C(C)c2cccs2)cc1` (configuration not stated), the “activity, negative = inhibition” value was 9.71%.
With `CCC1CCCCN1C(=O)CSc1nc(C)cc(C)n1` (configuration not stated), the “activity, negative = inhibition” value was -4.6%.
With `CCCOc1ccc(C(=O)NCCc2ccccc2)cc1`, the “activity, negative = inhibition” value was -1.06%.
On the same count and under the same terms, then `CCOc1ccccc1N=C1NC(=O)CS1`, with -7.47%.
As to `O=C1CSC(c2cccc(F)c2)N1c1ccc(O)cc1` (configuration not stated), the “activity, negative = inhibition” value was -0.489%.
Still for that read-out and setting: then `Cc1cc(NC(=O)CCC2COc3ccccc3O2)no1` (configuration not stated), with -3.2%.
Still for that read-out and setting: next, `CSc1nnc2c(n1)OC(c1ccsc1)N(C(C)=O)c1ccccc1-2` (configuration not stated): -2.64%.
Still for that read-out and setting: next, `O=C(NCc1csc(-c2cccs2)n1)C1CC1`: -8.54%.
For `CC(CC(=O)Nc1ccccc1)n1ccnc1` (configuration not stated), the “activity, negative = inhibition” value is 4.51%.
For the molecule `COc1cccc(Cn2c(=O)c(C)nc3cnc(Oc4ccccc4)nc32)c1`, the “activity, negative = inhibition” value was -15%.
On the same count and under the same terms, next, `CCOC(=O)N1CCC(NC(=O)C(NS(=O)(=O)c2ccc3c(c2)CCN3C(=O)CC)C(C)C)CC1` (configuration not stated): -1.13%.
Take `CCC(C)[C@@H](C(=O)N1CCNCC1)n1cc(CCCCN)nn1` (some centres not stated): the “activity, negative = inhibition” value was 2.27%.
Still for that read-out and setting: next, `CC1=NCCN1S(=O)(=O)c1cccc([N+](=O)[O-])c1`: 8.77%; `Cn1c(N)c(C(=O)COC(=O)/C=C/c2ccc(OC(F)F)cc2)c(=O)n(C)c1=O`: 0.549%; `O=C(c1cccc(C(=O)N2CCN(c3ccc(F)cc3)CC2)c1)N1CCN(c2ccc(F)cc2)CC1`: 2.51%.
As for `COC(=O)C1=C(C)N(c2ccc(C)cc2)/C(=C/c2ccc(O)cc2)C1=O`, the “activity, negative = inhibition” value was 1.55%.
On the same count and under the same terms, next, `COc1cccc(OC)c1CN(C)C(=O)c1cnccc1C(F)(F)F`: 1.98%.
`CSCCC(NC(=O)C1CCC(C)CC1)C(=O)NCc1ccco1` (configuration not stated): the “activity, negative = inhibition” value is 5.15%.
Still for that read-out and setting: next, `CCN(C(=O)CN1CCN(Cc2ccccc2)CC1)c1c(N)n(Cc2ccccc2)c(=O)[nH]c1=O`: -0.126%.
The same measure, in the same setting: next, `Cc1ccc(N(C(=O)c2sc(C)nc2C)C(C(=O)NC(C)(C)C)c2ccncc2)cc1` (configuration not stated): 12.4%.
In the case of `CC(=O)Nc1sc2c(c1C(c1cccc(F)c1)N1CCN(CCO)CC1)CCCC2` (configuration not stated), the “activity, negative = inhibition” value was -4.69%.
For `Cc1ccnc(NC(=O)CCC(=O)N(CC(=O)NCCc2ccccc2)Cc2cccs2)c1`, the Potency is 14.1 µM (active).
Consider `O=C(CSc1nnc(-c2ccc(NS(=O)(=O)c3ccccc3)cc2)o1)NCC1CCCO1` (configuration not stated), for which the “activity, negative = inhibition” value is -1.79%.
Regarding `Cc1cccc(-n2c(Cc3cc(=O)[nH]c(=O)[nH]3)nnc2SCC(=O)Nc2cccc(C(F)(F)F)c2)c1`, the “activity, negative = inhibition” value is -2.03%.
In the case of `c1c2c(cc3sc(N4CCCCC4)nc13)OCCO2`, the Potency was 20 µM (active).
Turning to `O=C(CN1CCOCC1)Nc1c(Cl)cc(Cl)cc1Cl`, the “activity, negative = inhibition” value was 9.81%.
In the case of `CC[C@H](C)[C@@H](NC(=O)O[C@@H]1C(=O)c2cc(OC)ccc2O[C@H]1c1cccc(OC)c1)C(=O)OC`, the “activity, negative = inhibition” value was 0.104%.
Consider `Cc1ccc(Cl)cc1NC(=O)C1CCN(S(C)(=O)=O)CC1`, for which the “activity, negative = inhibition” value is 7.3%.
Still for that read-out and setting: then `Cc1ccc(NC(=O)c2cccnc2C(=O)Nc2ccc(C)cc2)cc1`, with -3.95%; and `COc1ccc(C2=CC(c3cccc(OC)c3)n3nnnc3N2)cc1` (configuration not stated), with 3.52%.
